Our source for the outcome values is PubChem BioAssay (Tox21).

The source made the active and inactive calls. Calls come from the whole dose curve.

Androgen receptor (Homo sapiens), sequence (P10275 whole entry, looked up): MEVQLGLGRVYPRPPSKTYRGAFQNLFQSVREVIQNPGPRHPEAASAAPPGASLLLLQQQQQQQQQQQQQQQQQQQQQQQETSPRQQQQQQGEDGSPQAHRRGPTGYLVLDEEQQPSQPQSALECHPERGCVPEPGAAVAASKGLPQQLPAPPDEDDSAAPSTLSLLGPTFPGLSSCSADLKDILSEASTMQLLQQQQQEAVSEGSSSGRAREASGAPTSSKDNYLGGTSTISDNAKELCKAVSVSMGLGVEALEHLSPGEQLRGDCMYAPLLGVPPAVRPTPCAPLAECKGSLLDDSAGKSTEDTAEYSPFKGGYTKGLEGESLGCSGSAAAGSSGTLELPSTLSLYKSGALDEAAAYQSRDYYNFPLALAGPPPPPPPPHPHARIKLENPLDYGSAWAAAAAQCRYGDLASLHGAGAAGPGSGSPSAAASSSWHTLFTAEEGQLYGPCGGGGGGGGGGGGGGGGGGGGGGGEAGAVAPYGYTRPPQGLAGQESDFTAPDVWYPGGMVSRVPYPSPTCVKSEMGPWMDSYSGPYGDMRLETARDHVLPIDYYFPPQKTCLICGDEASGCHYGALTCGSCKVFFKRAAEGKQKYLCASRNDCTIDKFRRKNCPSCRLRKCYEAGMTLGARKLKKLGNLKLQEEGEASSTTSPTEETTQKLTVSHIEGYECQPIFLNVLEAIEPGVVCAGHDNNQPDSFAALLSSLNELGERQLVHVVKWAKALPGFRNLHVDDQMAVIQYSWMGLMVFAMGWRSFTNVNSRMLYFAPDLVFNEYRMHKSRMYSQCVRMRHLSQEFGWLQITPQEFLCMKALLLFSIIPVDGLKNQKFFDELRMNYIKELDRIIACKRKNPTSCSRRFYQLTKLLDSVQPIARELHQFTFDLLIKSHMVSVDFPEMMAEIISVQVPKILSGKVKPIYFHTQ

The test concerns the target Androgen receptor (Homo sapiens) (UniProt P10275). In words: qHTS assay to identify small molecule agonists of the androgen receptor (AR) signaling pathway in the presence of an antagonist (AID 1259381). Note: nearly all actives have a fitted effect of over 15% in size. As to conditions: MDA-kb2 MMTV-luciferase, AR agonist + nilutamide, 16 h; series mostly up to 92.4 µM. The text has this:
National Center for Advancing Translational Sciences [NCATS] NIH Chemical Genomics Center [NCGC] U.S. Environmental Protection Agency [EPA] National Institutes of Environmental Health Sciences [NIEHS] National Toxicology Program [NTP] Assay overview: Androgen receptor (AR) is an important member of nuclear receptor family. Its signaling plays a critical role in AR-dependent prostate cancer and other androgen related diseases. Considerable attention has been given in the past decades to develop methods to study and screen for the environmental chemicals that have the potential to interfere with metabolic homeostasis, reproduction, developmental and behavioral functions. Therefore AR binding assay for screening against androgen agonists and antagonists can be used to identify potential endocrine disruptors. MDA-kb2 cells (from ATCC, deposited by Wilson et al.) are human breast carcinoma cells that were stably transfected with a luciferase reporter gene under control of the MMTV promoter that contains response elements for both androgen receptor (AR) and glucocorticoid receptor (GR). This particular screening for measuring luciferase reporter gene activity using MDA-kb2 cells against Tox21 10K library compounds is a confirmation study on agonist mode screening in the presence of AR-antagonist compound (Nilutamide) at 3.0uM final concentration.
Assay Protocol Summary: MDA-kb2 cells (cells cultured without CO2) were dispensed at 3,000 cells/well in 4uL of culture medium into white wall/solid-bottom 1536-well plates (Corning Life Sciences, Corning, NY) using a Multidrop Combi (Thermo Fisher Scientific Inc., Waltham, MA) dispenser. The assay plates were incubated at 37C and 0% CO2 for 5hr. One uL of 3.0uM (final concentration) Nilutamide or assay buffer was added using two separate tips of Flying Reagent Dispenser (FRD, Aurora Discovery, San Diego, CA). Then 23nL of compounds dissolved in DMSO at 15 concentrations and positive controls were transferred to the assay plates using a Pintool station (Wako, San Diego, CA). The assay plates were incubated at 37C and 0% CO2 for 16hr. For luciferase read, 4uL/well ONE-Glo reagent (Promega Corporation, Madison, WI) was added to each well of the assay plates using FRD. After 30min incubation at room temperature, the luminescence signal was measured using a ViewLux plate reader (PerkinElmer, Shelton, CT).
(In general: In qHTS, concentration-response curves come from the screen itself.)
For the molecule `CC(C)(CO)CO`, the result was inactive.

Take `Cc1nnc(NS(=O)(=O)c2ccc(N)cc2)s1`: the outcome was inactive.

For `CCCCC(CC)COC(=O)c1ccc(C(=O)OCC(CC)CCCC)cc1` (centres undefined), the outcome was inactive.

Turning to `CO[Si](CCCNCCN)(OC)OC`, the result was inactive.

Regarding `O=[N+]([O-])c1ccccc1C(F)(F)F`, the outcome was inactive.

As to `CCCN(CCC)C(=O)SCC`, the outcome was inactive.

For the molecule `CCc1cccc(CC)c1N`, the outcome was inactive.

Turning to `Cc1ccccc1Cl`, the outcome was inactive.

Consider `OCC(O)CS` (centres undefined), for which the result was inactive.

For `Nc1nc(N)c2nc(-c3ccccc3)c(N)nc2n1`, the outcome was inactive.

Take `Cc1ccc(C(C)C)cc1`: the result was inactive.

For `O=[N+]([O-])c1cc(C(F)(F)F)ccc1Cl`, the result was inactive.

In the case of `CC(C=O)Cc1ccc(C(C)(C)C)cc1` (centres undefined), the outcome was inactive.

On to `CCCOCC(C)O` (centres undefined), for which the outcome was inactive.
